# Assay outcomes from PubChem BioAssay.
# This is a sample that favours compounds with a hit; in the whole collection about 3.4% have one here.
# 14-3-3 Bad inh – disrupts binding of bovine 14-3-3 zeta to phospho-Bad peptide; P63103; TR-FRET 14-3-3zeta/Dy647-pBad peptide displacement, 1 h; inhibition, % at 21.7 µM; 0.71% of 220,000 active;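 active means inhibition above about 70%, limit read from the data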
# Target sequence (P63103 whole entry, looked up): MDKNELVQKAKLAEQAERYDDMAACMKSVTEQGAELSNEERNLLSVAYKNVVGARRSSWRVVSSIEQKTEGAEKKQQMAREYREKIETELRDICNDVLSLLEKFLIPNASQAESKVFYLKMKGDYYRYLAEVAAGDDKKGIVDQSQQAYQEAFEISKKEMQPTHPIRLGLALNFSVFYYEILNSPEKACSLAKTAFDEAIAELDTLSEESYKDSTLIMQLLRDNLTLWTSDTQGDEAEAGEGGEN
# Mcl1 Bid PPI – disrupts binding of human Mcl-1 to Bid peptide; Q07820; TR-FRET Mcl-1/Bid-Dy647 peptide binding, 1536-well; inhibition, % at 21.7 µM; 0.97% of 220,000 active; AID 1021;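 active means compounds that cut the binding signal by more than half at the single screening dose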;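 further: His-tagged Mcl-1 with europium anti-His antibody binding Bid BH3 peptide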
# Target sequence (Q07820 whole entry, looked up): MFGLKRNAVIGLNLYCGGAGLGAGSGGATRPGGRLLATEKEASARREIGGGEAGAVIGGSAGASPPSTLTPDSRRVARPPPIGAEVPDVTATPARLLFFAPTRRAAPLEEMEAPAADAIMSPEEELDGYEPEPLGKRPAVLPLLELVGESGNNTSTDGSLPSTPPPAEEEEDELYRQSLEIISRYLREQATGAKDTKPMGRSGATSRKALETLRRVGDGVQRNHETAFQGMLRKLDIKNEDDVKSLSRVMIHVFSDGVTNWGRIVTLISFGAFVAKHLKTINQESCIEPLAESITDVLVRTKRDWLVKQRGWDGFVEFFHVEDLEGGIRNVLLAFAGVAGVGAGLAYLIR
# eIF4E 4G PPI – blocks eIF4E binding to eIF4G; P63073+Q04637; TR-FRET eIF4E-eIF4GI(517-606) binding, 2 h; inhibition, % at 21.7 µM; 0.37% of 220,000 active
# Mcl1 Noxa PPI – disrupts binding of human Mcl-1 to Noxa peptide | Q07820 | TR-FRET Mcl-1/Noxa peptide binding, 2 h | inhibition, % at 21.7 µM | 1.5% of 220,000 active | AID 1022;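 active means compounds that cut the protein-peptide binding signal by more than 50% relative to plate controls in a single-dose test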;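 further: His-tagged Mcl-1 with rhodamine Noxa BH3 peptide and terbium anti-His antibody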
# Bim-Mcl-1 – inhibitors of Bim-Mcl-1 interaction, human. Q07820. Bead-based flow cytometry, Bim peptide-Mcl-1 binding. inhibition, % at 10 µM. 0.1% of 190,000 active; in the data active means inhibition above about 40%
# p47phox inh – blocks human p47phox regulatory protein of NADPH oxidases; p47phox/p22phox peptide binding, fluorescence polarization, 2 h; P14598; inhibition, % at 24.7 µM; 0.53% of 220,000 active
# Numbers stand for hits; i = inactive; nt = not tested or not shown; [ ] = another dose, or the depositor's remark.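 How the source made its calls, unless noted: active means inhibition above about 30% (limit read from the data); inactive means the rest.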
SMILES,14-3-3 Bad inh,Mcl1 Bid PPI,eIF4E 4G PPI,Mcl1 Noxa PPI,Bim-Mcl-1,p47phox inh
COc1cccc(NC(=O)N2CCC(n3nnc4ccccc43)CC2)c1,i,i,i,i,i,i
CSCCOC(=O)c1[nH]c2c(c1C)C(=O)CC(c1ccco1)C2 (stereo not given),i,i,i,58.2,i,i
COC(=O)C1=C(C)NC(=O)NC1c1ccc(OC(=O)c2ccco2)cc1 (stereo not given),i,i,i,i,i,i
O=C(c1cccc(Cl)c1)N1CCN(Cc2ccncc2)CC1,i,i,i,i,i,i
O=c1c(Cc2c(F)cccc2Cl)c(O)ccn1CCCn1ccnc1,i,i,i,i,i,i
N#CCc1cnc2ccccc2n1,i,i,i,i,nt,i
Cc1ccc(NC(=S)N/C(=N/S(=O)(=O)c2ccccc2)c2ccccc2)cc1,i,i,i,i,i,164.1
CN(C)CCCNc1oc(-c2ccccc2)nc1C#N,i,i,i,53,i,i
CC(Sc1ccc(Cl)cc1)C(=O)Nc1ccccc1-c1ccccc1 (stereo not given),i,i,i,71.2,i,i
CCCCOCC1CC(CC#CCN2CCCCC2)C(=O)O1 (stereo not given),78,i,i,i,i,i
Cc1cc(NC(=O)C(=O)NCCN2CCN(C(=O)c3cccs3)CC2)ccc1Br,i,i,i,i,i,i
O=C(Nc1ccc(F)cc1)c1nc[nH]c1C(=O)Nc1ccc([N+](=O)[O-])cc1,i,62,i,62,i,i
c1csc(-c2nc3nc4ccccc4nc3n2Cc2ccc3c(c2)OCO3)c1,i,i,i,i,i,i
COc1cc(CN2CCC(C(=O)N3CCCC(C)C3)CC2)cc(Br)c1O (stereo not given),79,i,i,i,i,i
Cc1ccc2nc(C)cc(Nc3ccc([N+](=O)[O-])cc3)c2c1,76.9,i,i,i,i,i
CC(=O)Nc1ccc(-c2csc(NC(=O)c3ccc(C)o3)n2)cc1,i,i,i,nt,i,i
NC(=O)Cn1c(=O)n(Cc2ccco2)c(=O)c2c3c(sc21)CCCCC3,i,i,i,64,i,i
Cc1cc(=O)oc2cc(OCC(=O)N/N=C/c3cc([N+](=O)[O-])ccc3O)ccc12,i,82,i,73,i,i
COc1ccc(N2CCN(Cc3nc(-c4ccc(Cl)cc4Cl)no3)CC2)cc1,i,i,i,56.3,i,i
NC(=S)n1[nH]c(-c2ccc([N+](=O)[O-])cc2)c(N=Nc2ccc(O)cc2)c1=O,i,65,i,73,i,i
O=C1NN(c2ccc(F)c(Cl)c2)C(=O)/C1=C\c1cccc(OC(=O)c2cccs2)c1,i,i,i,94.0,i,i
Cc1csc(NC(=O)c2ccncc2)n1,i,i,i,64,nt,i
Cn1nc(SCC(=O)O)sc1=S,i,64,i,i,i,i
O=C(CSc1cccc[n+]1[O-])c1cc(Cl)ccc1Cl,i,i,i,i,i,i
Cc1cc(S(=O)(=O)n2ccnc2)c(Cl)cc1Cl,i,i,i,i,i,i
SMILES,14-3-3 Bad inh,Mcl1 Bid PPI,eIF4E 4G PPI,Mcl1 Noxa PPI,Bim-Mcl-1,p47phox inh
Cn1c(N)c(C(=O)COC(=O)c2cc(C3CC3)nc3ccccc23)c(=O)n(Cc2ccccc2)c1=O,i,i,i,i,i,i
Cc1ccc(C(c2nnnn2CS(=O)(=O)c2ccc(C)cc2)N2CCCC2)cc1 (stereo not given),i,i,i,i,i,39
COc1ccc(N2Nc3n[nH]c(N)c3N2)cc1,i,i,i,56,i,i
Clc1ccc(Cl)c2sc(N3CCCC3)nc12,i,i,i,i,i,i
CCOC(=O)CC1C(=O)NCCN1C1CCCC1 (stereo not given),i,i,i,i,i,i
CC(C)[C@H](NC(=O)Cc1ccccc1)C(=O)OCc1cc(=O)n2c(n1)sc1ccccc12,i,i,i,76,i,i
Cc1csc2c(=O)n(CCO)c(=O)[nH]c12,i,i,i,i,nt,i
CC(C)Cc1cc(-c2ccco2)c(C#N)c(N)n1,i,i,i,i,48.0,i
CCOC(=O)c1c(NC(=O)C(F)(OC)C(F)(F)F)sc2c1CCN(C)C2 (stereo not given),i,i,i,i,i,i
Cc1ccc(C(=S)N2CCN(Cc3ccccc3)CC2)s1,i,i,i,i,i,i
Cc1sc2ncnc(OCC(=O)Nc3ccc4c(c3)OCCO4)c2c1C,i,99,i,i,i,i
S=C(NCC(c1ccco1)N1CCCC1)Nc1ccccc1 (stereo not given),i,i,i,i,i,i
O=C(c1cccs1)N1CCN(Cc2cccnc2)CC1,75.9,i,i,i,i,i
COc1ccc(OC)c(-c2csc(NC(=O)Cn3[nH]c(=O)c4ccccc4c3=O)n2)c1,i,i,42,i,i,i
Cc1ccccc1NC(=S)N1CCC(NC(=O)c2ccco2)CC1,i,i,i,i,i,i
C=CCOc1c(/C=N\NC(N)=O)cccc1OC,i,i,i,i,nt,i
COc1ccc(C2/C=C\CN(S(=O)(=O)/C=C/c3ccccc3)[C@H](Cc3ccccc3)C(=O)N2Cc2ccc(F)cc2)cc1 (stereo not given in full),i,i,i,i,nt,i
C=CCO/N=C(/C)c1ccc(Oc2cnccn2)cc1,i,i,i,i,i,i
O=C(Nc1ccc(N2CCCC2)cc1)c1ccccc1F,i,i,i,82,i,i
CC(=O)Nc1ccc2nc3c(=O)n(C)c(=O)n(C)c3nc2c1,i,i,i,58,nt,i
Cc1ccc2ccc(C(Nc3ccccn3)c3ccccc3)c(O)c2n1 (stereo not given),i,i,i,i,i,i
CC(COc1ccccc1)N1CCC(CO)(Cc2ccccc2)CC1 (stereo not given),i,i,i,i,i,i
Cc1cc2nc3n(c2cc1C)CC1CC(C(=O)NCc2cccc(C(F)(F)F)c2)N(C)C31 (stereo not given),i,i,i,i,nt,i
COc1cc(/C=N\NC(=O)c2ccc(C)nc2)ccc1OC(=O)c1ccc2c(c1)OCO2,74,i,i,i,i,i
COc1ccc(/C=N/n2c(N)nc(-c3ccccc3)c2-c2ccccc2)cc1,i,57,i,i,i,i
SMILES,14-3-3 Bad inh,Mcl1 Bid PPI,eIF4E 4G PPI,Mcl1 Noxa PPI,Bim-Mcl-1,p47phox inh
NC(=S)n1[nH]c(-c2ccc([N+](=O)[O-])cc2)c(N=Nc2cccc(Cl)c2)c1=O,88,82,i,93,i,i
Cn1c(-c2ccc(F)cc2)cnc1NCc1ccc(F)cc1,80.2,i,i,i,i,i
Cc1ccc(CSCC(=O)NCc2ccco2)cc1,89,i,i,i,i,i
Cc1cccn2c(=O)c3cc(C(=O)O)n(C)c3nc12,i,i,i,i,i,i
O=[N+]([O-])c1cc(/C=N/n2c(-c3ccncc3)n[nH]c2=S)ccc1Cl,i,i,i,65.2,i,i
Cc1ccc(OCc2nnc(N)s2)cc1C,i,i,i,i,nt,i
Cc1ccc(S(=O)(=O)C2CS(=O)(=O)CC2O)cc1 (stereo not given),i,i,i,i,i,i
